# Screening data as filed in PubChem.
# CendR NRP1 mod – modulators of CendR peptide binding to NRP-1, primary screen, biochemical, fluorescence polarization, uHTS. Neuropilin-1 (Homo sapiens), O14786. FAM-RPARPAR peptide binding to NRP-1. inhibition, % at 25 µM. actives 0.85% (n = 360,000). AID 602438, 2012;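 active means inhibition or corrected inhibition above about 18%, plus a signal ratio from 0.5 to 1.5, limit read from the data, passing the limit was not always enough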
# ADAM17 inh – ADAM17 inhibitors, primary screen, biochemical, QFRET; Disintegrin and metalloproteinase domain-containing protein 17 (Homo sapiens), P78536; recombinant ADAM17, EDANS/DABCYL FRET peptide cleavage; inhibition, % at 6.95 µM; actives 0.83% (n = 370,000); AID 720648, 2013;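 active means inhibition above the mean of compounds lying between control limits plus 3 SD, set per campaign, cut at about 8.5% in these data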;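 further: 0% = DMSO-only wells as the low control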
# ADAM10 inh – human ADAM10 inhibitors, primary screen, biochemical, QFRET, HTS | Disintegrin and metalloproteinase domain-containing protein 10 (Homo sapiens), O14672 | AID 720582, 2013 | actives 0.62% (n = 370,000) | inhibition, % at 7 µM | recombinant ADAM10, EDANS/DABCYL FRET peptide cleavage, 3 h;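 active means inhibition above a per-campaign cutoff equal to the mean of compounds falling between control-based bounds plus 3 SD, cut at about 20% in these data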;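 further: 0% = DMSO wells while the 100% control is not disclosed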
# sPLA2-III inh – human group III sPLA2 inhibitors, primary screen, biochemical, QFRET, BODIPY PC-A2 liposome substrate | Group 3 secretory phospholipase A2 (Homo sapiens), Q9NZ20 | QFRET BODIPY PC-A2 liposome hydrolysis, fluorescence | inhibition, % at 12.2 µM | actives 0.56% (n = 370,000) | AID 743126, 2013;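 active means inhibition above mean plus 3 SD of compounds lying within the high and low control bounds, cut at about 19% in these data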;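 further: 0% = median of test compound wells and 100% = no enzyme DMSO wells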
# proKLK7 act – proKLK7 zymogen activators, primary screen, biochemical, fluorescence intensity; Kallikrein-7 (Homo sapiens), P49862; purified proKLK7, EDANS-DABCYL substrate fluorescence; 100% is mature enzyme control, 0% vehicle; activation, % at 7 µM; actives 0.9% (n = 370,000); AID 652039, 2013;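 active means activation above the mean of all tested compounds plus 3 SD, computed per campaign excluding outliers beyond control limits, cut at about 13% in these data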
# Target sequence (P49862 whole entry, looked up): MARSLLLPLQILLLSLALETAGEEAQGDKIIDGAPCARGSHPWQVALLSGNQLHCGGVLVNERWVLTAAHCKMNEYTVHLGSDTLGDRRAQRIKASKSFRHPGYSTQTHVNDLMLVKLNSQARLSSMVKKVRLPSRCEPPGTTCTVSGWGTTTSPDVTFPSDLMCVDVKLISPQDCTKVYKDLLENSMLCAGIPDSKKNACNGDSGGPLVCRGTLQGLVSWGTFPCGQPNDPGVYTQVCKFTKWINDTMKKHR
# proKLK7 act conf – proKLK7 zymogen activators, confirmation, biochemical, fluorescence intensity, triplicate | shares compounds with proKLK7 act | purified proKLK7, EDANS-DABCYL substrate fluorescence; scaled: vehicle 0, mature enzyme 100 | activation, % at 7 µM | actives 68% (n = 3,200) | AID 686949, 2013;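 active means activation, as change over the incubation, above the mean of all tested compounds plus 3 SD, cut at about 13% in these data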
# EDANS interfere – EDANS-DABCYL substrate optical interference, artefact control for kallikrein-7 zymogen activator project, biochemical, fluorescence intensity, high throughput; shares compounds with proKLK7 act; no enzyme, 4 h; solvent 0%, active enzyme control 100%; activation, % at 7 µM; actives 80% (n = 3,200); AID 686952, 2013;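 active means activation above the all-compound mean plus 3 SD, ignoring values outside control-based bounds, cut at about 4.8% in these data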;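 further: value is the 4 h activation minus the activation read at time zero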
# ADAM10 confirm – human ADAM10 inhibitors, confirmation, biochemical, QFRET, triplicate; ADAM10 QFRET peptide cleavage, EDANS fluorescence; AID 743208, 2013; actives 1% (n = 2,100); inhibition, % at 6.95 µM; shares compounds with ADAM10 inh;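 active means inhibition above about 20% chosen separately for each screening run, limit read from the data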;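 further: 0% = DMSO wells and 100% = marimastat wells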
# ADAM17 counter – ADAM17 inhibitors, counter-screen for ADAM10 exosite inhibitor project, biochemical, QFRET, high throughput. AID 743214, 2013. shares compounds with ADAM10 inh. inhibition, % at 6.95 µM. actives 0.5% (n = 2,100). ADAM17 QFRET peptide cleavage, EDANS fluorescence;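 active means mean triplicate inhibition above the solvent-only control wells' mean plus 3 SD, cut at about 12% in these data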;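 further: 0% = DMSO wells and 100% = marimastat wells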
# * = called active by the depositor; i = inactive; nt = no result given. Rows were chosen to be rich in hits. Some 3.4% of all compounds tested hit in one or more screens of this group.
SMILES,CendR NRP1 mod,ADAM17 inh,ADAM10 inh,sPLA2-III inh,proKLK7 act,proKLK7 act conf,EDANS interfere,others
Oc1ccccc1C=Nc1ccccc1-c1nc2ccccc2[nH]1,18,i,i,1,77*,-386,-354,
COc1cc(/C=N/n2c(-c3cc(-c4ccccc4)n[nH]3)n[nH]c2=S)ccc1OCc1ccccc1,nt,0,-17,16,3,nt,nt,
CC(=O)OCC(=O)c1ccc2ccn(C(C)=O)c2c1,-3,-122,-388,7,18*,32*,32*,
COc1ccccc1C(=O)c1cc2ccc(O)cc2oc1=O,-4,-9,-16,-2,0,nt,nt,
CC(=O)c1cc(Cl)ccc1OC(=O)c1ccco1,-6,-7,3,-6,0,nt,nt,
CCOC(=O)C1=NOC(C(C)=O)(C(=O)NC2CCCC2)C1 (stereo not given),nt,1,2,2,0,nt,nt,
CC(C)NC(=O)NC1CCN(CC(=O)Nc2ccc3c(c2)OCCO3)CC1,nt,0,-7,4,0,nt,nt,
Cc1[nH]c2ccccc2c1C(=O)CN1C(=O)NC2(CCCCCC2)C1=O,2,3,4,-10,0,nt,nt,
CCCSc1ncc(Cl)c(C(=O)Nc2ccc(S(=O)(=O)N3CC(C)OC(C)C3)cc2)n1 (stereo not given),11,7,20*,-16,67*,-145,-145,ADAM10 confirm=10;ADAM17 counter=4
Cc1c(C(=O)N/N=C/c2ccccc2Cl)[nH][nH]c1=O,nt,1,0,2,0,nt,nt,
Cc1ccc2cc3cc(C(=O)NCCCN4CCCCCC4)oc3nc2c1,1,-314,i,1,18*,6,11*,
COc1ccc(OC)c(/C=N/NC(=O)C(=O)N2CCCCCC2)c1,3,-17,-61,7,51*,48*,45*,
COCCn1c(=O)[nH]c(=O)c2c(C(F)(F)F)cc(-c3cccs3)nc21,11,i,i,6,31*,-13,-34,
CCC1=C(CC2NCCc3ccccc32)CC2c3cc(OC)c(OC)cc3CCN2C1 (stereo not given),12,-36,-125,-4,19*,2,2,
COc1ccc(S[C@]2(C(=O)N(C)C)CC(=O)N(C(=O)C3CC3)[C@@H]2c2ccc(OC)cc2)cc1,nt,-1,-1,2,0,nt,nt,
COc1cc2c(cc1OC)CN(Cc1ccc(F)cc1)CC2,-13,-444,i,4,39*,14*,18*,
O=c1c2ccccc2[nH]c2ccccc12,-3,i,i,9,17*,17*,24*,
O=c1c2cc(N3CCOCC3)ccc2[nH]c(=S)n1CCCN1CCCCCC1,-10,-43,-139,3,104*,44*,41*,
Cc1ccc2occ(/C=N/NC(=O)c3ccc(O)cc3)c(=O)c2c1,-12,-3,-3,-9,23*,53*,51*,
O=C1Nc2ccc(S(=O)(=O)NCCC3=CCCCC3)c3cccc1c23,12,-113,-335,-14,18*,12,19*,
CCOC(=O)CC[C@@]1(C(=O)OCC)C[C@@H](CC(=O)N2CCSCC2)C(=O)N2CCCC=C21,nt,0,4,15,-1,nt,nt,
CCc1cc2c(nc1CC)CCCN2C,nt,-115,-422,6,30*,-47,-46,
COC(=O)[C@]12C[C@H](CC(=O)N3CCC(c4ccccc4)CC3)C(=O)N(Cc3ccco3)C1=C[C@H](C(C)C)O[C@@H]2C1CC1,nt,7,14,-9,1,nt,nt,
O=C(NCc1ccccc1)OCCN1C(=O)CCC12CCC(c1ccccc1)CC2 (stereo not given),nt,0,-1,2,0,nt,nt,
CC(=O)Nc1ccc2c3c(cccc13)C(=O)N(c1ccccc1)C2=O,-13,i,i,-2,59*,65*,71*,
SMILES,CendR NRP1 mod,ADAM17 inh,ADAM10 inh,sPLA2-III inh,proKLK7 act,proKLK7 act conf,EDANS interfere,others
CCCCNc1nc(-c2ccccc2)cc(C(F)(F)F)c1C(N)=O,8,-77,-244,-2,19*,-5,-5,
O=C(CSc1nnc(-c2cccc(Cl)c2)n1Cc1ccco1)Nc1ccc2c(c1)OCO2,nt,4,6,-19,1,nt,nt,
C[C@H]1COc2cc(N3CCCC3)ccc2S(=O)(=O)N1C,nt,-4,-4,-1,0,nt,nt,
c1cncc(C2Nc3ccccc3-c3nc4ccccc4n32)c1 (stereo not given),-11,i,i,-19,56*,5,5.7*,
COc1ccc2c(c1)OC[C@H]1[C@H]2N2C(=O)c3cc(Cl)ccc3NC(=O)[C@@]2(C)[C@H]1c1ccccc1,-10,nt,nt,nt,nt,nt,nt,
COc1ccc(OC)c(N=c2oc3cc(O)ccc3cc2C(N)=O)c1,-19,-414,i,2,14*,12,15*,
COC(=O)c1cc(S(=O)(=O)N2CCN(c3ccccc3Cl)CC2)cn1C,nt,2,-3,-5,0,nt,nt,
N#CC(=Cc1ccncc1)c1ccccc1,14,-2,-4,1,0,nt,nt,
O=C1Nc2ccc(S(=O)(=O)NCCCO)c3cccc1c23,-5,-412,i,9,64*,83*,86*,
O=C1c2ccccc2NC(c2ccncc2)N1c1ccccn1 (stereo not given),8,-339,i,3,36*,18*,29*,
O=C(C1CCCN1S(=O)(=O)c1ccc([N+](=O)[O-])cc1)N1CCc2ccccc2C1 (stereo not given),nt,1,2,-2,-1,nt,nt,
COC(=O)c1cc(C2(c3c[nH]c4ccccc34)CCN(C(=O)OC(C)(C)C)CC2)n2ccccc12,nt,-215,-458,-25,-11,nt,nt,
